V-ATPase pH: yeast V-ATPase proton transport regulation by pHLuorin; actives 0.37% (n = 350,000); response, % at 10 µM; S. cerevisiae, pHLuorin cytosolic pH fluorescence; in the data active = response mostly above about 7.3%, no sharp cut-off; inactive = mostly below about 5.4%; note: actives read high
ADAM10 inh: inhibits human ADAM10 | actives 0.62% (n = 370,000) | inhibition, % at 7 µM | recombinant ADAM10, EDANS/DABCYL FRET peptide cleavage, 3 h;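 active = inhibition above a per-campaign cutoff equal to the mean of compounds falling between control-based bounds plus 3 SD, cut at about 20% in these data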;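 note: 0% = DMSO wells while the 100% control is not disclosed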
ADAM17 inh: inhibits human ADAM17. inhibition, % at 6.95 µM. actives 0.83% (n = 370,000). AID 720648. recombinant ADAM17, EDANS/DABCYL FRET peptide cleavage;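 active = inhibition above the mean of compounds lying between control limits plus 3 SD, set per campaign, cut at about 8.5% in these data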;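 note: 0% = DMSO-only wells as the low control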
Target sequence (P78536 215-824 limits assumed): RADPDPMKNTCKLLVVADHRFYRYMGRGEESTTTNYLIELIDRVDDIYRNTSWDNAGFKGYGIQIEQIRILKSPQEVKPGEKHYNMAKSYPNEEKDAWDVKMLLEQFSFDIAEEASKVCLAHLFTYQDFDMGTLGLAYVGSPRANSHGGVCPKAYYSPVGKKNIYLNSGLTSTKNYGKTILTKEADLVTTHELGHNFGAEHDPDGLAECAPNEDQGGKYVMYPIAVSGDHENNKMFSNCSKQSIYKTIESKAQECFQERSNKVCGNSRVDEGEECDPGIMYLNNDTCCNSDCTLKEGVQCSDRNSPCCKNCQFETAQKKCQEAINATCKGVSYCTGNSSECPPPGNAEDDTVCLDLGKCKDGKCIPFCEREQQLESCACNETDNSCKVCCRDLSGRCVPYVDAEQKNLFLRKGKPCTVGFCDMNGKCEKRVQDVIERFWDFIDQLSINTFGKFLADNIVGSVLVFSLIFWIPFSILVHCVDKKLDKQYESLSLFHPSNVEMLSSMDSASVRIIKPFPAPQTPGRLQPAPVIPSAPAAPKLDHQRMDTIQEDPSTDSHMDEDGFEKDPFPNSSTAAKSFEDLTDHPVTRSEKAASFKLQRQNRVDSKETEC
KLK7 zymogen act: activators of human kallikrein-7 zymogen | purified proKLK7, EDANS-DABCYL substrate fluorescence; 100% is mature enzyme control, 0% vehicle | activation, % at 7 µM | actives 0.9% (n = 370,000) | AID 652039;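 active = activation above the mean of all tested compounds plus 3 SD, computed per campaign excluding outliers beyond control limits, cut at about 13% in these data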
ADAM10 confirm: confirmation of inhibitors of human ADAM10; shares compounds with ADAM10 inh; ADAM10 QFRET peptide cleavage, EDANS fluorescence; inhibition, % at 6.95 µM; actives 1% (n = 2,100);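 active = inhibition above about 20% chosen separately for each screening run, limit read from the data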;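 note: 0% = DMSO wells and 100% = marimastat wells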
ADAM17 counter: counter-screen for ADAM10 exosite inhibitors: inhibitors of human ADAM17; shares compounds with ADAM10 inh; ADAM17 QFRET peptide cleavage, EDANS fluorescence; inhibition, % at 6.95 µM; actives 0.5% (n = 2,100); AID 743214;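 active = mean triplicate inhibition above the solvent-only control wells' mean plus 3 SD, cut at about 12% in these data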;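 note: 0% = DMSO wells and 100% = marimastat wells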
ADAM10 counter: ADAM10 inhibition, counter-screen for ADAM17 exosite hits. AID 743256. recombinant ADAM10, EDANS/DABCYL FRET peptide cleavage, 3 h. shares compounds with ADAM17 inh. inhibition, % at 6.95 µM. actives 47% (n = 2,900);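 active = mean inhibition over the triplicate runs exceeds the activity threshold set in the earlier primary screen, cut at about 20% in these data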;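 note: 0% = DMSO wells and 100% = marimastat wells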
ADAM17 confirm: human ADAM17 inhibition, confirmation; shares compounds with ADAM17 inh; recombinant ADAM17, EDANS/DABCYL QFRET peptide cleavage; inhibition, % at 6.95 µM; actives 65% (n = 2,900);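 active = mean inhibition across replicates above the hit cutoff set in the primary screen, cut at about 8.5% in these data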;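 note: 0% = DMSO wells and 100% = marimastat wells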
* hit, by the source's call; . = no result shown. A selection: hits, their analogues and other compounds. The true share with any hit is near 2.3%.

SMILES	V-ATPase pH	ADAM10 inh	ADAM17 inh	KLK7 zymogen act	ADAM10 confirm	ADAM17 counter	ADAM10 counter	ADAM17 confirm
COc1ccc(OC)c(-c2nnc3n2N=C(c2ccc(OC)c(OC)c2)CS3)c1	-1	8	4	-1	.	.	.	.
COc1cc([N+](=O)[O-])cc(/C=N/NC(=O)C(C)Nc2ccccc2C)c1O (stereo not given)	0	26*	10.0*	-1	0	1	24*	12*
O=C(CCSc1ccccc1Cl)Nc1cccc([N+](=O)[O-])c1	1	29*	12*	0	2	0	24*	12*
Cc1ccc(S(=O)(=O)N(CC(=O)N=Nc2c(O)[nH]c3ccccc23)c2ccc(C)c(C)c2)cc1	1	23*	8.9*	0	8	3	26*	18*
COc1ccc(OC)c(-c2nnc3n2N=C(c2ccc(OC)c(OC4CCCC4)c2)CS3)c1	-3	31*	17*	0	5	1	8	8
O=C1C=C(c2ccc3[nH]ccc3c2)C[C@@H](c2ccc(Cl)cc2)C1	4	21*	15*	-2	10	4	7	8
CC(C(=O)O)N1C(=O)/C(=C/c2cccn2C)SC1=S (stereo not given)	0	9	2	0	.	.	.	.
CN(c1ccccc1)S(=O)(=O)c1cccc(NC(=O)CSc2ncc(C(F)(F)F)cc2Cl)c1	4	20*	10.0*	0	10	4	26*	10*
CN(Cc1cn(Cc2ccccc2)nn1)S(=O)(=O)c1ccc(F)cc1Br	.	9	3	1	.	.	.	.
O=C(CCNC(=O)c1ccccc1Cl)Nc1cc(C(F)(F)F)ccc1Cl	-3	-3	-4	0	.	.	.	.
O=S1(=O)c2ccc(N3CCC[C@H]3CO)cc2O[C@@H]2CCN1C2	.	-3	-4	0	.	.	.	.
COc1ccc(-n2c(=S)[nH]c3cc(C(=O)NCc4ccccc4)ccc3c2=O)c(OC)c1	2	24*	9.0*	1	1	1	12	10*
COc1ccc([N+](=O)[O-])cc1NC(=O)Nc1cccc(Cl)c1	-7	11	2	0	.	.	.	.
CCOc1ccc(CCNC(=O)c2cc3sccc3n2Cc2cccc(C)c2)cc1OCC	.	-7	-5	.	.	.	.	.
COc1ccc(Br)cc1/C=C/C(=O)c1ccc(NC(C)=O)cc1	-1	4	-1	-2	.	.	.	.
O=C(c1ccc(C(F)(F)F)cc1)N1CCC(=O)N(C(COCc2ccc(Cl)cc2)Cc2ccccc2)CC1 (stereo not given)	5	20*	9.9*	1	4	2	14	8.7*
COC(=O)C[C@H]1CC[C@@H]2[C@@H](COc3ccc(NC(=O)Nc4cccc(C)c4)cc3C(=O)N2C)O1	.	-5	-3	0	.	.	.	.
CCOC(=O)CNC(=O)CSc1nnc(-c2cccs2)o1	.	-4	1	0	.	.	.	.
CC(=O)Nc1ccc(SC[C@H](Cc2ccccc2)N2CC[C@@H](C(C)(C)C)CCC2=O)cc1	-3	36*	12*	0	5	1	22*	15*
O=C1C=C(c2ccc3ccccc3c2)C[C@@H](c2ccc(Cl)cc2)C1	-6	5	-2	-2	.	.	.	.
Cc1ccccc1S(=O)(=O)Cc1ccc(C(=O)N2CCN(c3cccc(C)c3C)CC2)o1	-2	22*	9.0*	0	5	1	18	12*
CC1(c2nnc(-c3cccc(Cl)c3)o2)CC(c2ccc(Cl)cc2)=NO1 (stereo not given)	-1	5	0	0	.	.	.	.
NS(=O)(=O)c1cccc(NC(=O)CCSc2ccccc2Cl)c1	5	-9	-1	0	.	.	.	.
CCOc1cc(/C=N/O)cc(Br)c1OCc1ccc(Cl)cc1	-1	25*	8.9*	1	6	3	52*	21*
O=C(NNC(=O)c1cc(-c2ccccc2)nc2ccccc12)Nc1cccc(Cl)c1	-3	25*	10*	-1	19	7	31*	21*
SMILES	V-ATPase pH	ADAM10 inh	ADAM17 inh	KLK7 zymogen act	ADAM10 confirm	ADAM17 counter	ADAM10 counter	ADAM17 confirm
COc1ccc(C(c2c[nH]c3ccccc23)c2c[nH]c3ccccc23)cc1O	-1	31*	11*	-1	13	4	43*	20*
COc1ccc(Cn2ccnc2)cc1[N+](=O)[O-]	-3	5	2	-1	.	.	.	.
Cc1ccc(O)c(N=Cc2cc(Cc3ccccc3)cc([N+](=O)[O-])c2O)c1	-1	38*	19*	0	0	2	22*	8
COC(=O)CC(=O)CC(NS(=O)(=O)c1ccc(C)cc1)c1ccccc1 (stereo not given)	.	3	2	0	.	.	.	.
OC(c1ccccc1)(c1nc(-c2ccc3c(c2)OCO3)cs1)C(F)(F)F (stereo not given)	.	23*	9.2*	0	13	4	25*	14*
CCOC(=O)c1ccc(S(=O)(=O)NCC(c2ccc(N(C)C)cc2)c2c[nH]c3ccccc23)cc1 (stereo not given)	-6	26*	12*	-1	9	3	36*	23*
O=C(OC(c1ccc(NS(=O)(=O)c2ccccc2)cc1)(C(F)(F)F)C(F)(F)F)c1ccccc1	-1	32*	13*	1	4	2	36*	18*
O=C(COC(=O)/C=C/c1ccccc1)NCc1ccc(Cl)cc1	-2	7	2	-1	.	.	.	.
CC(C)(C)C1CCc2nc(NC(=O)Cc3cn4ccsc4n3)sc2C1 (stereo not given)	-5	23*	20*	1	3	2	21*	9.7*
O=C(NCc1ccco1)Nc1c(Cl)cc(Cl)cc1Cl	.	3	-3	0	.	.	.	.
CCCc1c(C(=O)N/N=C/C2CC=CCC2)nnn1-c1nonc1N (stereo not given)	-1	-10	-5	0	.	.	.	.
COc1ccc(CN(C(=O)c2nsc(Cl)c2Cl)C(C(=O)NC2CCCCC2)c2ccc(OC)cc2)cc1 (stereo not given)	1	28*	8.8*	0	7	2	8	9.6*
O=C1[C@H]2[C@@H](c3ccc(C(F)(F)F)cc3)N[C@]3(CCCN(Cc4ccc(C(F)(F)F)cc4)C3=O)[C@H]2C(=O)N1Cc1ccccc1	6	31*	13*	0	3	1	41*	24*
COc1cc(/C=C/C=C2/CC/C(=C/C=C/c3ccc(O)c(OC)c3)C2=O)ccc1O	1	22*	17*	0	2	1	6	5

Screening results deposited in PubChem by several laboratories.
